Our source for the Potency values is PubChem BioAssay (NCATS).

Inconclusive results are not listed. Calls of active or inactive are those of the source. Calls come from the whole dose curve; as a rule, active = well fitted inhibition curve with a large enough effect; inconclusive = small, poorly fitted or top-dose-only effect; inactive = flat fitted curve, though single readings scatter.

What all share (assay): qHTS profiling for inhibitors of Plasmodium falciparum proliferation (AID 504749); note: nearly all actives have a fitted effect of over 60% in size
Conditions in all cases: P. falciparum in erythrocytes, SYBR Green DNA, 72 h; series mostly up to 28.7 µM
(In qHTS, concentration-response curves come from the screen itself.)

The test system of test [1] is CP247. The method in brief:
(§1)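 Infected RBCs, 0.3% parasitemia/2.5% Hct final; cpd 72 h, 37 C, 5% CO2; lysis buffer with saponin/triton/SYBR Green I, o/n RT dark; FI 485/535; norm. to artemisinin (0.29 uM) and DMSO.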

Test [2] deals with CP250. The method, boiled down:
as §1

Test [3] deals with CP252. The method, boiled down: as §1
The test system of test [4] is CP256. The method, boiled down:
as §1

Test [5] deals with CP260. The method in brief: as §1
Test [6] has as its system CP262. The method, boiled down:
as §1

In test [7] the test system is CP265. The method in brief: as §1
In test [8] the test system is CP266. The method in brief:
as §1

Test [9] concerns CP268. The method in brief: as §1
Test [10] relates to CP269. The method, boiled down: as §1
Potency is the fitted concentration of half-maximal effect.

As to `COc1ccc(-c2ccc3cc(C(=O)O)ccc3c2)cc1C12CC3CC(CC(C3)C1)C2`, the Potency result in [1], in [2], in [3], in [4], in test [5] and in [6] was “inactive” throughout. The Potency result in [7], in [8], in test [9] and in test [10] was “inactive” in each case.

Take `CCOCC(O)COc1ccc(NC(=O)CC[S+](C)C)cc1` (stereo not drawn): the Potency entry in [1], in test [2], in [3], in test [4], in test [5] and in [6] was “inactive” throughout. Besides, the Potency entry in test [7], in [8], in test [9] and in [10] was “inactive” each time.

Consider `C#CCN[C@@H]1CCc2ccccc21`, for which the Potency result in [1], in [2], in [3], in test [4], in test [5] and in test [6] was “inactive” in each case. Besides, the Potency result in test [7], in [8], in [9] and in test [10] was “inactive” throughout.

Consider `CN(C)c1ccc(C(=C2C=CC(=[N+](C)C)C=C2)c2ccc(N(C)C)cc2)cc1`, for which the Potency was 0.355 µM (active) in [1]; 0.316 µM (active) in test [2]; 0.224 µM (active) in test [3]; 0.158 µM (active) in [4]; 0.224 µM (active) in test [5]; 0.239 µM (active) in [6]. Also, the Potency in test [7] was 0.316 µM (active); in test [8], 0.601 µM (active); in [9], 0.849 µM (active); in [10], 0.239 µM (active).

Take `CC1=NN(c2ccccc2)C(=O)C1`: the Potency entry in test [1], in test [2], in test [3], in [4], in test [5] and in test [6] was “inactive” in each case. Also, the Potency entry in test [7], in test [8], in test [9] and in [10] was “inactive” throughout.

`Cc1nnc(NS(=O)(=O)c2ccc(N)cc2)s1`: the Potency result in [1], in [2], in test [3], in test [4], in [5] and in test [6] was “inactive” in each case. Besides, the Potency entry in test [7], in [8], in test [9] and in [10] was “inactive” each time.

For the compound `CC(C)OC(=O)C(C(=O)OC(C)C)=C1SC=CS1`, the Potency entry in test [1], in test [2], in test [3], in test [4], in test [5] and in [6] was “inactive” in each case. Moreover, the Potency entry in test [7], in [8], in test [9] and in test [10] was “inactive” in each case.

As to `CC[C@H](NC(C)C)[C@H](O)c1ccc(O)c2[nH]c(=O)ccc12`, the Potency result in test [1], in test [2], in [3], in test [4], in [5] and in [6] was “inactive” each time. The Potency result in test [7], in test [8], in test [9] and in test [10] was “inactive” in each case.

Consider `C[C@]12C=CC(=O)C=C1CC[C@@H]1[C@@H]2C(=O)C[C@@]2(C)[C@H]1CC[C@]2(O)C(=O)CO`, for which the Potency entry in [1], in test [2], in test [3], in [4], in [5] and in test [6] was “inactive” throughout. For the same compound, the Potency entry in test [7], in test [8], in test [9] and in test [10] was “inactive” each time.

On to `CNNCc1ccc(C(=O)NC(C)C)cc1`, for which the Potency entry in test [1], in test [2], in test [3], in test [4], in test [5] and in test [6] was “inactive” throughout. Besides, the Potency result in test [7], in test [8], in test [9] and in [10] was “inactive” in each case.

Take `Cc1ncc([N+](=O)[O-])n1CCO`: the Potency entry in [1], in [2], in [3], in test [4], in test [5] and in test [6] was “inactive” each time. Besides, the Potency result in test [7], in test [9] and in test [10] was “inactive” in each case.

Consider `CCc1cc(C(N)=S)ccn1`, for which the Potency result in test [1], in [2], in test [3], in test [4], in test [5] and in [6] was “inactive” in each case. Besides, the Potency result in test [7], in test [8], in test [9] and in test [10] was “inactive” in each case.

`COc1cc(NS(=O)(=O)c2ccc(N)cc2)nc(OC)n1`: the Potency result in test [1], in test [2], in test [3], in test [4], in test [5] and in test [6] was “inactive” each time. The Potency result in test [7], in test [9] and in [10] was “inactive” in each case.

As to `O=NN(CCCl)C(=O)NC1CCCCC1`, the Potency result in [1], in test [2], in test [3], in [4], in test [5] and in test [6] was “inactive” throughout. Also, the Potency result in test [7], in test [8], in test [9] and in [10] was “inactive” in each case.

In the case of `CCN(C)C(=O)Oc1cccc([C@H](C)N(C)C)c1`, the Potency result in test [1], in test [2], in [3], in test [4], in test [5] and in [6] was “inactive” throughout. Also, the Potency result in test [7], in test [8], in test [9] and in test [10] was “inactive” in each case.

For the compound `O=c1cc(O)c(Cl)c[nH]1`, the Potency entry in [1], in [2], in test [3], in test [4], in test [5] and in test [6] was “inactive” throughout. Further, the Potency result in test [7], in [9] and in [10] was “inactive” in each case.

Take `CN1CCN(c2c(F)cc3c(=O)c(C(=O)O)cn(CCF)c3c2F)CC1`: the Potency entry in [1], in test [2], in test [3], in [4], in [5] and in test [6] was “inactive” throughout. Besides, the Potency entry in test [7], in [8], in [9] and in test [10] was “inactive” in each case.

For `CCOc1cc(N)c(Cl)cc1C(=O)NCC1CN(Cc2ccc(F)cc2)CCO1` (stereo not drawn), the Potency in test [1] is 7.08 µM (active); in test [2], 5.62 µM (active); in test [3], 10 µM (active); in test [4] it was 2.82 µM (active); in test [5] it was 11.2 µM (active); in [6], 6.01 µM (active). The Potency was 3.16 µM (active) in test [7] and 13.5 µM (active) in test [10].

As for `C1CCC(C(CC2CCCCN2)C2CCCCC2)CC1` (stereo not drawn), the Potency in test [1] was 11.2 µM (active); in [2] it was 12.6 µM (active); in test [3] it was 11.2 µM (active); in [4] it was 10 µM (active); in test [5], 8.91 µM (active); in test [8] it was 15.1 µM (active). Also, the figures for the Potency in test [9] and in test [10] were 12 µM (active) and 13.5 µM (active), respectively. In addition, the Potency entry in [6] is “inactive”.

With `COC(=O)Nc1nc2ccc(Sc3ccccc3)cc2[nH]1`, the Potency entry in [1], in test [2], in [3], in test [4], in test [5] and in test [6] was “inactive” each time. In addition, the Potency result in test [7], in [9] and in test [10] was “inactive” each time.
